These results are taken from PMC7862700, “An all-to-all approach to the identification of sequence-specific readers for epigenetic DNA modifications on cytosine”.

Assay in all cases: DAPPL (digital affinity profiling via proximity ligation, sequencing); 10 mM Tris-HCl pH 7.5, 50 mM NaCl, 1 mM DTT, 4% glycerol, room temperature, 30 min; GST-TFs on glutathione beads, 16-mer random dsDNA library, 0.1% formaldehyde crosslink after washing; high values mean tight binding
One assay addresses T1, FEV (Homo sapiens, UniProt Q99581 1-238).
T1 sequence: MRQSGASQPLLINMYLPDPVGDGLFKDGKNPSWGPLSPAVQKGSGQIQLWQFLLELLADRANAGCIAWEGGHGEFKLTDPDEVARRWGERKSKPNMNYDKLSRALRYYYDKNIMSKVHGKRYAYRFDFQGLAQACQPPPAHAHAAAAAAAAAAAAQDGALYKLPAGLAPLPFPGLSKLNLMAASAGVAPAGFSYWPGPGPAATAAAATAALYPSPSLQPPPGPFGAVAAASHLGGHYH
To be noted: protein: recombinant; tags: N-terminal GST; dsDNA, one strand shown. The gist of the method:
(§1)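 After expression in yeast as GST fusions, human transcription factors were bound to glutathione beads, DNA-barcoded and mixed with a tag-only sample. The pools were incubated with 200 nmole of a 16-mer random double-stranded DNA library in Tris/NaCl/DTT/glycerol buffer (30 min, room temperature), washed and crosslinked with 0.1% formaldehyde. Proximity ligation with BsaI/T4 ligase ran for 1 h at 37 °C, before PCR amplification and sequencing on an Illumina NextSeq500. Binding signal is a hexamer's read frequency for a factor divided by its frequency for the tag-only sample.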

The target of a further assay is ETV5 (Homo sapiens, UniProt P41161 1-510). As to conditions: protein: recombinant; tags: N-terminal GST; dsDNA, one strand shown. The gist of the method: as §1
In another assay the target is HSF1 (Homo sapiens, UniProt Q00613 1-529). As to conditions: protein: recombinant; tags: N-terminal GST; chain copies: 3; dsDNA, one strand shown. The gist of the method: as §1
The target of another assay is T2, SPIC (Homo sapiens, UniProt Q8N5J4 1-248).
T2 sequence: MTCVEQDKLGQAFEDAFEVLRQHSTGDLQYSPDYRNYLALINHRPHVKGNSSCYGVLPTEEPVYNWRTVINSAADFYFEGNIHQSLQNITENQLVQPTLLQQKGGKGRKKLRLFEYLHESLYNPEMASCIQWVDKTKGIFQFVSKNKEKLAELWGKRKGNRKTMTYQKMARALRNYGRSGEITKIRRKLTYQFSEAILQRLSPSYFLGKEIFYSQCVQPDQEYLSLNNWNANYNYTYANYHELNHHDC
To be noted: protein: recombinant; tags: N-terminal GST; dsDNA, one strand shown. An outline of the steps:
as §1

The target of a further assay is ELF4 (Homo sapiens, UniProt Q99607 1-663). To be noted: protein: recombinant; tags: N-terminal GST; dsDNA, one strand shown. An outline of the steps: as §1
In a further assay the target is T3, ELK4 (Homo sapiens, UniProt P28324-2 1-405).
T3 sequence: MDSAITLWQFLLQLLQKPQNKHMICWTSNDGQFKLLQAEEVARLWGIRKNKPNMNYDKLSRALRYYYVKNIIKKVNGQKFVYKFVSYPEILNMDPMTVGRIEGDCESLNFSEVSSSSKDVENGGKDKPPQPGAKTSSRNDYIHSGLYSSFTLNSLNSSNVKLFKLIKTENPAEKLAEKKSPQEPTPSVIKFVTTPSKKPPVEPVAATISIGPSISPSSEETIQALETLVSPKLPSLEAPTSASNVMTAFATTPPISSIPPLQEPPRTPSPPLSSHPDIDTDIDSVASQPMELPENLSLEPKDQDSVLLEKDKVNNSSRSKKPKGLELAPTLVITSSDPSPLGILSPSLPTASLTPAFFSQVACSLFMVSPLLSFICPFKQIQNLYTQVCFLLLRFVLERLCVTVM
As to conditions: protein: recombinant; tags: N-terminal GST; dsDNA, one strand shown. An outline of the steps: as §1

The next assay concerns the target T4, ETV2 (Homo sapiens, UniProt O00321 1-342).
T4 sequence: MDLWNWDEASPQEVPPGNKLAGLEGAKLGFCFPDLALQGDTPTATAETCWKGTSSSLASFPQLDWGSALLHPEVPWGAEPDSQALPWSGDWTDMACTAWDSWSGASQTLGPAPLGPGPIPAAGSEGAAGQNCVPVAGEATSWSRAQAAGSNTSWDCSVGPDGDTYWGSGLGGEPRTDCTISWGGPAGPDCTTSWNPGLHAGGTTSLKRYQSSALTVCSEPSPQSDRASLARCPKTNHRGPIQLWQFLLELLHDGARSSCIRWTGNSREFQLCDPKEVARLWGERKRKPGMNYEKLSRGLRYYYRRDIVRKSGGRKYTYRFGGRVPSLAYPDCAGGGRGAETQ
To be noted: protein: recombinant; tags: N-terminal GST; dsDNA, one strand shown. The gist of the method: as §1

Another assay concerns the target T5, ELF3 (Homo sapiens, UniProt P78545 1-371).
T5 sequence: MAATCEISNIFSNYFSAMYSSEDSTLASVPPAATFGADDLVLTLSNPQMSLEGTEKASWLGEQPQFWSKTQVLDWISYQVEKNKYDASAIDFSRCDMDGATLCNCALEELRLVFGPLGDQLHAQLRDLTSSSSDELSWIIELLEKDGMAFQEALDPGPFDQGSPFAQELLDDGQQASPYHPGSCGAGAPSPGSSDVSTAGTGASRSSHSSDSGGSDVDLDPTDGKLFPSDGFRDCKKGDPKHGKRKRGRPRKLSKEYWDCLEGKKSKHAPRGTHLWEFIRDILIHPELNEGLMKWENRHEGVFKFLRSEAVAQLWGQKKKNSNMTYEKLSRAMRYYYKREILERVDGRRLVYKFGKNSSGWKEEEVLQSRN
As to conditions: protein: recombinant; tags: N-terminal GST; dsDNA, one strand shown. An outline of the steps:
as §1

For another assay, the target named is CRX (Homo sapiens, UniProt O43186 1-299). As to conditions: protein: recombinant; tags: N-terminal GST; dsDNA, one strand shown. An outline of the steps:
as §1

The target in the next assay is ETV1 (Homo sapiens, UniProt P50549 1-477). To be noted: protein: recombinant; tags: N-terminal GST; dsDNA, one strand shown. An outline of the steps: as §1
ETV1, sequence (P50549 whole entry): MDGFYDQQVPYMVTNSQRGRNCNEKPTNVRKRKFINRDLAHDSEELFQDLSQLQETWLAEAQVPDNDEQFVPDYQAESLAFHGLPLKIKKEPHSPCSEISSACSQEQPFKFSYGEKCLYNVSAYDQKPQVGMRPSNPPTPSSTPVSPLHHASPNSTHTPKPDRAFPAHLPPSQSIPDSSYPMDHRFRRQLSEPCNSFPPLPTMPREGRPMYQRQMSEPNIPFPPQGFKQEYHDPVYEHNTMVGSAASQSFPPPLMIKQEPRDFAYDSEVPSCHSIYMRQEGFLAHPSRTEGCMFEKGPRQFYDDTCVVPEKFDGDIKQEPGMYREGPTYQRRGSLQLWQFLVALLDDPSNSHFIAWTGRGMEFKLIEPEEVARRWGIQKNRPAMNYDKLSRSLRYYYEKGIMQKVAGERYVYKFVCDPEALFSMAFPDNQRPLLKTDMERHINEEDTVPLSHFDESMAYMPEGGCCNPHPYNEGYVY

ELF4, sequence (Q99607 whole entry): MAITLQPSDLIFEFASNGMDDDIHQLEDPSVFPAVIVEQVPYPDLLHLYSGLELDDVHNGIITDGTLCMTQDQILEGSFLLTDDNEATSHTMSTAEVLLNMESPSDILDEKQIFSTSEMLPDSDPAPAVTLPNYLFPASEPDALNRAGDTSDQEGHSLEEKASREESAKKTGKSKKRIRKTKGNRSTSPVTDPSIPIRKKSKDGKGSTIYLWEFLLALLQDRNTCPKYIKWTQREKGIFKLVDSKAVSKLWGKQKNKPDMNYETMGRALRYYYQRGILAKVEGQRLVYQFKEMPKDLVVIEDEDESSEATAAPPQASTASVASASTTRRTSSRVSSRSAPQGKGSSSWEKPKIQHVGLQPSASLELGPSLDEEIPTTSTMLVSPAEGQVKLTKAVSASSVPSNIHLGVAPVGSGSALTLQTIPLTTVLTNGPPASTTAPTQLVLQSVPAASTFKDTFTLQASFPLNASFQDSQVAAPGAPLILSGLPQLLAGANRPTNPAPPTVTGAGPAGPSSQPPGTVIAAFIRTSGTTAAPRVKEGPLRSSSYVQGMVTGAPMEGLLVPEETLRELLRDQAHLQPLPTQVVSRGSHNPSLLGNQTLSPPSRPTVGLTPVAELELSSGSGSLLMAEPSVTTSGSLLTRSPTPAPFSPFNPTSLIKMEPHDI
CRX, sequence (O43186 whole entry): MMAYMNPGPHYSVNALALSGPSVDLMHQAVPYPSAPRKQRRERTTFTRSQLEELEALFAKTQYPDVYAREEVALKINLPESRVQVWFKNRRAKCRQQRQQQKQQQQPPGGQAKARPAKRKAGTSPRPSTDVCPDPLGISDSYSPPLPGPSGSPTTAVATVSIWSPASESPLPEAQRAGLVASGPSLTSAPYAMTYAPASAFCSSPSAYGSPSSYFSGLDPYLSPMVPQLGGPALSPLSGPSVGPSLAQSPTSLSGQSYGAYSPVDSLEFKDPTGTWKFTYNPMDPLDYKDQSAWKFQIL
HSF1, sequence (Q00613 whole entry): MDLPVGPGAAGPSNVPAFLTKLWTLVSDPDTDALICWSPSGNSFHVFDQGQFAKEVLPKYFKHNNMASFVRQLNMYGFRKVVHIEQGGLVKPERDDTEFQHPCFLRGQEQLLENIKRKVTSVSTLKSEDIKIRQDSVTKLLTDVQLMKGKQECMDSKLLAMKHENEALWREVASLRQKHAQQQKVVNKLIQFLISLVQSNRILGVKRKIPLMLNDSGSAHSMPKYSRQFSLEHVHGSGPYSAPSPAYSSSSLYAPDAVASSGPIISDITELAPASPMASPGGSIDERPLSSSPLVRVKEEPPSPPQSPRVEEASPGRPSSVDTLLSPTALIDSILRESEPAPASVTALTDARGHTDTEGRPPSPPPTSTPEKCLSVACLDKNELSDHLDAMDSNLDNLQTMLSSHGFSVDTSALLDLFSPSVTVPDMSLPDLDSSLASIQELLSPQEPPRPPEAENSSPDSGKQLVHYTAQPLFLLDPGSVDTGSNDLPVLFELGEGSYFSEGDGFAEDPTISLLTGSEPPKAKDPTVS
ETV5, sequence (P41161 whole entry): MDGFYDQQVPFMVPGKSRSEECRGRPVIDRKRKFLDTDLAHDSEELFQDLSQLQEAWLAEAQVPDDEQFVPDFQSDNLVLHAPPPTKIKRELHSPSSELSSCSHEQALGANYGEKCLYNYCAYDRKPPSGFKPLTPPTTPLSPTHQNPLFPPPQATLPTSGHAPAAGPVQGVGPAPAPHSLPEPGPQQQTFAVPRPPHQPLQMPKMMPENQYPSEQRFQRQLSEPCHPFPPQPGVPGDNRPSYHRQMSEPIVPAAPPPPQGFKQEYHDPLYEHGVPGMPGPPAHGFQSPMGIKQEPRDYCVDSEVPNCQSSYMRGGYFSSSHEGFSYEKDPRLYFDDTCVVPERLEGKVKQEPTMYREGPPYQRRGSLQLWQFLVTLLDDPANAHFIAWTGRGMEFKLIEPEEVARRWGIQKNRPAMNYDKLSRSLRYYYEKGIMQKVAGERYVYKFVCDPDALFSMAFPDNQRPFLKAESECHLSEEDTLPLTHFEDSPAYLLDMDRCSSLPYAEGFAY

In the case of TTTACC, the binding signal is 1.32 fold enrichment (6-mer frequency, TF over GST control) in the assay with FEV; 1.29 fold enrichment (6-mer frequency, TF over GST control) with ETV5; 1.25 fold enrichment (6-mer frequency, TF over GST control) with HSF1; 1.17 fold enrichment (6-mer frequency, TF over GST control) with SPIC; 1.24 fold enrichment (6-mer frequency, TF over GST control) with ELF4; 1.41 fold enrichment (6-mer frequency, TF over GST control) with ELK4. Also, the binding signal in the assay with ETV2 was 1.3 fold enrichment (6-mer frequency, TF over GST control); with ELF3, 1.2 fold enrichment (6-mer frequency, TF over GST control); in the assay with CRX it was 1.48 fold enrichment (6-mer frequency, TF over GST control); with ETV1, 1.16 fold enrichment (6-mer frequency, TF over GST control).
